# PubChem BioAssay (NCATS)
# Records with an inconclusive call do not appear. Where a call stands in place of a potency, no number is given. Active and inactive are the calls of the source. Unless noted, calls follow the shape of the dose curve; as a rule, active = well fitted curve in the direction sought with a large enough effect; inconclusive = small, poorly fitted or top-dose-only effect, or another doubt; inactive = no such curve, though single readings can be large; an effect the other way counts as inactive or inconclusive.
# Columns and labels:
# [1] = target: Catechol O-methyltransferase (Homo sapiens) (UniProt P21964); experiment: Confirmatory Screen for Target Class Profiling of Small Molecule Inhibitors of Methyltransferases (AID 1745852; calls by dose curve; also: potency is read from the fitted curve at half-maximal effect); conditions: MTase-Glo luminescence, SAH detection, recombinant enzyme; measured here: COMT max response; stronger effect = lower value
# Sequence of Catechol O-methyltransferase (Homo sapiens) (P21964 whole entry, looked up): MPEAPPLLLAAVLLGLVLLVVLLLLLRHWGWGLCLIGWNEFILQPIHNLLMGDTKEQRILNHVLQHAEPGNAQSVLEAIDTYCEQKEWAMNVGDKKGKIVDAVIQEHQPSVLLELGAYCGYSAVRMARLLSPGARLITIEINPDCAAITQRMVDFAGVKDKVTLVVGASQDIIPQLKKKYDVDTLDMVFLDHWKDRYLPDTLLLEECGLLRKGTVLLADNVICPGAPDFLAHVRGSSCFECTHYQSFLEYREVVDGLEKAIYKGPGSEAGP
# [2] = target: Guanidinoacetate N-methyltransferase (Homo sapiens) (UniProt Q14353); experiment: as above; conditions: MTase-Glo luminescence, SAH detection, recombinant enzyme; activity change, negative = inhibition: at 57.3 µM (top of the series) unless noted
# [3] = target: Nicotinamide N-methyltransferase (Homo sapiens) (UniProt P40261); experiment: as above; conditions: MTase-Glo luminescence, SAH detection, recombinant enzyme; measured here: NNMT max response; stronger effect = lower value
# Sequence of Nicotinamide N-methyltransferase (Homo sapiens) (P40261 whole entry, looked up): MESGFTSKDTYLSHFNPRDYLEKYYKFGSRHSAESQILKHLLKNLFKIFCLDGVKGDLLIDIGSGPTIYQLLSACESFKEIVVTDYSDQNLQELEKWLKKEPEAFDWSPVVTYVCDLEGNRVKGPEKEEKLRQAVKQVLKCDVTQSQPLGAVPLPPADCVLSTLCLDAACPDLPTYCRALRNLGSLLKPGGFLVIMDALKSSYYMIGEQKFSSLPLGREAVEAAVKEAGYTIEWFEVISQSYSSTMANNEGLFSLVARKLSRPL
# [4] = target: Phenylethanolamine N-methyltransferase (Homo sapiens) (UniProt P11086); experiment: as above; conditions: MTase-Glo luminescence, SAH detection, recombinant enzyme; measured here: PNMT max response; stronger effect = lower value
# Sequence of Phenylethanolamine N-methyltransferase (Homo sapiens) (P11086 whole entry, looked up): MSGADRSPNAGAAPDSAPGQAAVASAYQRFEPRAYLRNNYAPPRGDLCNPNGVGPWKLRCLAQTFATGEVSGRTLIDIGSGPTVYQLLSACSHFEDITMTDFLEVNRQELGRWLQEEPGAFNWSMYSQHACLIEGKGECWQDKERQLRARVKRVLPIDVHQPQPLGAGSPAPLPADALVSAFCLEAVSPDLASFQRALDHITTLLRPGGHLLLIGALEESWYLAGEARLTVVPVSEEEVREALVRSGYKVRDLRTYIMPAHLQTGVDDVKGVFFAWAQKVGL
# [5] = target: Metallo-beta-lactamase type 2 (Klebsiella pneumoniae) (UniProt C7C422); experiment: qHTS to identify inhibitors of the New Delhi Metallo-beta-lactamase (NDM): assay validation screen against the NCATS LOPAC Collection (AID 1794843); conditions: NDM-1 enzyme, nitrocefin hydrolysis, absorbance 485 nm; series mostly up to 38.4 µM;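 also: nitrocefin turnover by NDM-1 measured as 485 nm absorbance at plateau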
# Sequence of Metallo-beta-lactamase type 2 (Klebsiella pneumoniae) (C7C422 whole entry, looked up): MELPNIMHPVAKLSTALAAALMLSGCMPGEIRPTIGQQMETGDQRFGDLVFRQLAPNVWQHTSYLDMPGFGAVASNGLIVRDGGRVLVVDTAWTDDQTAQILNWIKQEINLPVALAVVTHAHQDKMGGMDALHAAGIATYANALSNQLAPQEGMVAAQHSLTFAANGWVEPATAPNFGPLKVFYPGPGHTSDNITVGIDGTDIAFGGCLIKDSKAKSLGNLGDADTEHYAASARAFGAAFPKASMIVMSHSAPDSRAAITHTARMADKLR
# Procedure, shortened: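 NDM-1 at 2 nM final in 50 mM HEPES pH 7.0, 1 uM ZnSO4, 0.01% Tween20, preincubated with LOPAC compounds pinned in DMSO; 50 uM nitrocefin (stock) added. Hydrolysis read as absorbance at 485 nm in the plateau phase.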
# [6] = target: Glutathione peroxidase 1 (Homo sapiens) (UniProt P07203); experiment: Primary qHTS Assay for Inhibitors of Recombinant Selenoprotein Glutathione Peroxidase 1 (GPX1) (AID 1845191); conditions: recombinant GPX1, GR-coupled NADPH fluorescence, 15 min; series mostly up to 48.8 µM; also: nearly all actives have a fitted effect of over 65% in size
# Sequence of Glutathione peroxidase 1 (Homo sapiens) (P07203 whole entry, looked up): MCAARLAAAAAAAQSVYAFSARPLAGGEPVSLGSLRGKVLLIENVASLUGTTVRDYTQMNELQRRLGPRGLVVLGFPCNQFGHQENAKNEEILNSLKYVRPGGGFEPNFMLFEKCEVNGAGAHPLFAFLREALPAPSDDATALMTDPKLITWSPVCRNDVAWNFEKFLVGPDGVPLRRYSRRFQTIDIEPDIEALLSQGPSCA
# Procedure, shortened: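 GPX1 10 nM, GR 100 nM, GSH 1 mM, NADPH 0.5 mM, CHP 0.5 mM (final). 30-min cpd preincubation, RT. Ex340/Em450 read t=0, t=15 min.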
# [7] = target: Phospholipid hydroperoxide glutathione peroxidase GPX4 (Homo sapiens) (UniProt P36969); experiment: Primary qHTS Assay for Inhibitors of Recombinant Selenoprotein Glutathione Peroxidase 4 (GPX4) (AID 1845192); conditions: recombinant GPX4, GR-coupled NADPH fluorescence, 15 min; series mostly up to 50 µM; also: nearly all actives have a fitted effect of over 65% in size
# Sequence of Phospholipid hydroperoxide glutathione peroxidase GPX4 (Homo sapiens) (P36969 whole entry, looked up): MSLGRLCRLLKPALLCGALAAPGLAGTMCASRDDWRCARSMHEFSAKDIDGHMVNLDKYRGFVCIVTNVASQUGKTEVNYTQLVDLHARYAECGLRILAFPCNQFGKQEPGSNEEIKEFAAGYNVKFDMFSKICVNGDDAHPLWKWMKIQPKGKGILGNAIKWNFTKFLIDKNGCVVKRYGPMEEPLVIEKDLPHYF
# Procedure, shortened: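 qHTS, GR-coupled: GPX4 200 nM + cpd 30 min RT → GSH 1 mM, NADPH 0.5 mM, GR 100 nM → CHP 0.5 mM start; fluor 340/450 at t0 and t15 min; no-enzyme wells as control.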
# [8] = target: Rap guanine nucleotide exchange factor 3 (Homo sapiens) (UniProt O95398); experiment: Confirmatory qHTS for agonist of cAMP-regulated guanine nucleotide exchange factor 3 (EPAC1) (AID 1645881); conditions: EPAC1 Rap1B BODIPY-GDP exchange fluorescence; series mostly up to 154 µM; also: nearly all actives have a fitted effect of over 75% in size; also: potency is read from the fitted curve at half-maximal effect
# Sequence of Rap guanine nucleotide exchange factor 3 (Homo sapiens) (O95398 whole entry, looked up): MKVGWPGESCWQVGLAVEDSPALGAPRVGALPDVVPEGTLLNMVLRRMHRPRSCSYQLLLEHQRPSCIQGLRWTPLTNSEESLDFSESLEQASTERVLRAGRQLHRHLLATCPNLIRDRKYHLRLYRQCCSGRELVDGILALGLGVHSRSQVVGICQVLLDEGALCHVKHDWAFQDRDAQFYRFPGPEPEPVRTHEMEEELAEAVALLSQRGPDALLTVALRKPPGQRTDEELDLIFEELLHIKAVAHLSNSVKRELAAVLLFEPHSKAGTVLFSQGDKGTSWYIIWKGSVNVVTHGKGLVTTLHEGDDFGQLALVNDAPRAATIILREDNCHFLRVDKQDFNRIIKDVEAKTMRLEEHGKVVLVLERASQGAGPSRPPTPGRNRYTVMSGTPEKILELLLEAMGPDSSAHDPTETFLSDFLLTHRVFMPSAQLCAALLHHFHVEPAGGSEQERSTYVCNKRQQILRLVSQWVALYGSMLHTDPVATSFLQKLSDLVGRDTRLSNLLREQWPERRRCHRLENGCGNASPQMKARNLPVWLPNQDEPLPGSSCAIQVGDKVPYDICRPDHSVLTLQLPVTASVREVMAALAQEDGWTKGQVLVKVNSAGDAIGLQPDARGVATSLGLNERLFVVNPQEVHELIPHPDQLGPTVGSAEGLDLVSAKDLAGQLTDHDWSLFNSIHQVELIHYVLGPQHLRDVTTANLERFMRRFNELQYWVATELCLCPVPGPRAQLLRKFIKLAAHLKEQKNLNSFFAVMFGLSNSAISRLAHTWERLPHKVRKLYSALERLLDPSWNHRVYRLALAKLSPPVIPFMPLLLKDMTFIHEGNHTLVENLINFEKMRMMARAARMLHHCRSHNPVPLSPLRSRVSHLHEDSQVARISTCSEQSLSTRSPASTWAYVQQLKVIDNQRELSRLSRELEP
# [9] = target: Rap guanine nucleotide exchange factor 4 (Homo sapiens) (UniProt Q8WZA2); experiment: Confirmatory qHTS for agonist of cAMP-regulated guanine nucleotide exchange factor 4 (EPAC2) (AID 1645884); conditions: EPAC2 GEF activity, Rap1B-BODIPY-GDP fluorescence; series mostly up to 154 µM;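 also: nucleotide exchange releases bodipy-GDP from Rap1 and this lowers its fluorescence; nearly all actives have a fitted effect of over 65% in size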; also: potency is read from the fitted curve at half-maximal effect
# Sequence of Rap guanine nucleotide exchange factor 4 (Homo sapiens) (Q8WZA2 whole entry, looked up): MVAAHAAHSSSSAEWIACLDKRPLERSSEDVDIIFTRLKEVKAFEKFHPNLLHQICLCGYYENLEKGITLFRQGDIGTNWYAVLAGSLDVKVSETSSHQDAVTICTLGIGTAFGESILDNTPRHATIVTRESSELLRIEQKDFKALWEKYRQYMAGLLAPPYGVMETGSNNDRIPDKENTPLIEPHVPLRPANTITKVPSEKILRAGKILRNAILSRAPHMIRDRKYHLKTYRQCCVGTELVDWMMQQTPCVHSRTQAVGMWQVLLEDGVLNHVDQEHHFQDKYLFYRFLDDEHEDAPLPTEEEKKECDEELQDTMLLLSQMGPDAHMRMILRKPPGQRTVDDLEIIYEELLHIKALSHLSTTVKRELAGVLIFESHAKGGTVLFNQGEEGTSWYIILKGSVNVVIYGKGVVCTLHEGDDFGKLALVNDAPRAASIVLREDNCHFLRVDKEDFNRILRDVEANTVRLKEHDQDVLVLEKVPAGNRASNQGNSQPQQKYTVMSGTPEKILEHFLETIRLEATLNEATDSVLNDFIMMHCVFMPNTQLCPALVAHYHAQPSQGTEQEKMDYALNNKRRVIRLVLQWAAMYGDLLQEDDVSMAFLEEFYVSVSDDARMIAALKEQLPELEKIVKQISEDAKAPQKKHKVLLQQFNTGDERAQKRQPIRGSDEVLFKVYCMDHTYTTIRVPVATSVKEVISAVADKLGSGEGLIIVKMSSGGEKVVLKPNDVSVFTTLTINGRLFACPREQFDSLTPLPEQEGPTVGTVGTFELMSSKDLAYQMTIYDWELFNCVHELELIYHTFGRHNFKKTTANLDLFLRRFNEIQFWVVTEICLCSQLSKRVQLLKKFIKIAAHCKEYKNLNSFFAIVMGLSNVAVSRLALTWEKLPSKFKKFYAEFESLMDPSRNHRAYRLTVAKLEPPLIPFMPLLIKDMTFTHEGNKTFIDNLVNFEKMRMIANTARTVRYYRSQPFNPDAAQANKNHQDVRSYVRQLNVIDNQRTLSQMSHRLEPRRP
# [10] = target: Nuclear receptor subfamily 1 group I member 3 (Homo sapiens) (UniProt Q14994); experiment: Primary qHTS for antagonist of constitutive androstane receptor (CAR) against the NCATS DSHEA and TCM libraries (AID 1794836); conditions: CAR reporter cell assay, antagonist mode, luciferase; series mostly up to 40 µM
# Sequence of Nuclear receptor subfamily 1 group I member 3 (Homo sapiens) (Q14994 whole entry, looked up): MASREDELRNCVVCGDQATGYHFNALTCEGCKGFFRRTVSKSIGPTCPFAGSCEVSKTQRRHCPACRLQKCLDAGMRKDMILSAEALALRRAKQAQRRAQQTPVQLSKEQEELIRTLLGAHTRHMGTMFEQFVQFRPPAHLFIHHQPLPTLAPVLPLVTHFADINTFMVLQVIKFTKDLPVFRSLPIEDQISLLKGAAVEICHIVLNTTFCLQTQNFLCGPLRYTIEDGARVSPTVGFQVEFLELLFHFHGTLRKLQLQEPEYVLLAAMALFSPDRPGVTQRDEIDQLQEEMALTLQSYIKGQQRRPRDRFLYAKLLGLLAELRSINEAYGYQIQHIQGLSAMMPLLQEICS
# Procedure, shortened: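 HepG2 cells stably carrying hCAR and a CYP2B6 luciferase reporter (2,500 cells/well) attached for 5 h, then received compounds with 48 uM CITCO for 24 h at 37C. ONE-Glo luminescence read antagonism; CellTiter-Fluor (405/540 nm) gave viability.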
# [11] = Viability counterscreen for antagonist of constitutive androstane receptor (CAR) against the NCATS DSHEA and TCM libraries (AID 1794837); conditions: CAR reporter cell line viability counterscreen, qHTS; series mostly up to 40 µM;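 also: compound exposure lasted 24 h before viability reading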
# Procedure, shortened: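 Cells: HepG2 line carrying CYP2B6 reporter and hCAR, seeded and attached 5 h. Then pin-transferred test substances plus agonist CITCO at 48 uM final; 24 h incubation; fluorogenic viability reagent, 1 h.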
# [12] = Viability counterscreen for agonist of constitutive androstane receptor (CAR) against the NCATS DSHEA and TCM libraries (AID 1794838); conditions: HepG2 cell viability counterscreen, CAR agonist assay; series mostly up to 40 µM;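 also: HepG2 cells with CYP2B6 reporter and hCAR plus 0.75 µM PK11195 antagonist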
# Procedure, shortened: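 Cell health was measured as CellTiter-Fluor signal in HepG2-CYP2B6-hCAR cells treated for 24 h with substances alongside the hCAR antagonist PK11195 (0.75 uM final).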
# [13] = target: Nuclear receptor subfamily 1 group I member 3 (Homo sapiens) (UniProt Q14994); experiment: Primary qHTS for agonist of constitutive androstane receptor (CAR) against the NCATS DSHEA and TCM libraries (AID 1794839); conditions: CAR agonist reporter cells, qHTS luminescence; series mostly up to 40 µM;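 also: HepG2 cells expressing human CAR with a CYP2B6 reporter plus PK11195 antagonist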
# Procedure, shortened: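 qHTS, agonist mode: HepG2-CYP2B6-hCAR, 2,500 cells/well, 5 h attach; cpds + PK11195 0.75 µM final; 24 h, 37 °C, 5% CO2. Readouts: CellTiter-Fluor (405/540 nm), then ONE-Glo luminescence.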
# [14] = HepG2 viability counterscreen (readout 2: ATP content) against the NCATS DSHEA and TCM libraries (AID 1794840); conditions: ATP content luminescence; series mostly up to 27.3 µM
# Procedure, shortened: (§1)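 Same wells read twice: first fluorescence from cleaved GF-AFC substrate (25 uM final, 30 min, 37C) for live-cell protease, then CellTiter-Glo luminescence after 30 min at room temperature for ATP. HepG2 cells were exposed ~24 h to substances.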
# [15] = HepG2 viability counterscreen (readout 1: protease activity) against the NCATS DSHEA and TCM libraries (AID 1794841); conditions: qHTS concentration series; series mostly up to 27.3 µM;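 also: cells exposed to compounds for about 24 h before the protease read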
# Procedure, shortened: as §1
# [16] = NCATS anti-infectives library activity on HEK293 viability as a counter-qHTS vs the C. elegans viability qHTS (AID 1745854); conditions: HEK293 viability counter-screen; series mostly up to 41.8 µM
# Procedure, shortened: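 CellTiter-Glo luminescence, read on a CCD imager, scored viability of HEK293 cells after 24 hr compound exposure at 37C. Library tested in several concentrations, 1:5 steps, up to 41.7 uM; digitonin served as control.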
# [17] = NCATS anti-infectives library activity on the primary C. elegans qHTS viability assay (AID 1745855; calls by dose curve; also: potency is read from the fitted curve at half-maximal effect); conditions: C. elegans worm area imaging, day 7; series mostly up to 41.8 µM
# Procedure, shortened: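 Titration-based screen in worms: eggs hatched overnight in M9, L1 larvae fed TOP10 capsules in S medium with compound, incubated 21 °C for 7 days; fluorescent objects gated by size and intensity at days 0, 3 and 7.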
# [18] = target: Luciferin 4-monooxygenase (Photinus pyralis) (UniProt P08659); experiment: Primary firefly luciferase (FLuc) qHTS assay for identification of artifact compounds. (AID 1845220); conditions: purified firefly luciferase, luminescence, 5 min; series mostly up to 54.1 µM; also: nearly all actives have a fitted effect of over 60% in size
# Procedure, shortened: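 In this counter-screen for luciferase artifacts, test compounds met substrate (10 uM each luciferin and ATP) before 10 nM enzyme started the reaction. Light output was measured 5 min later.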
# [19] = Primary fluorescence-based thiol-reactive (MSTI) qHTS assay for identification of artifact compounds. (AID 1845221); conditions: MSTI thiol-reactivity probe, 1 h; series mostly up to 53.8 µM;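 also: thiol-reactive compounds lower the probe fluorescence signal; nearly all actives have a fitted effect of over 65% in size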
# Procedure, shortened: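 Curve-fitted percent inhibition (4-parameter Hill) derived from fluorescence, Ex 525/Em 598 nm, scaled with Acetyl-MSTI and MSTI; 1 h incubation at room temperature.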
# [20] = target: Rap guanine nucleotide exchange factor 4 (Homo sapiens) (UniProt Q8WZA2); experiment: Confirmatory qHTS for antagonist of cAMP-regulated guanine nucleotide exchange factor 4 (EPAC2) (AID 1645885); conditions: EPAC2 Rap1B-BODIPY-GDP exchange fluorescence, biochemical; series mostly up to 114 µM; also: potency is read from the fitted curve at half-maximal effect; nearly all actives have a fitted effect of over 25% in size
smiles,measurement,setting,value
CCCN1CCC[C@@H](c2cccc(O)c2)C1,activity,[1],4.08%
same,"activity change, negative = inhibition",[2],1.62%
same,activity,[3],0.9%
same,activity,[4],6.74%
same,Potency,[5],inactive
same,Potency,[6],inactive
same,Potency,[7],inactive
NCC(O)c1cc(O)c(O)cc1F (stereo not drawn),activity,[1],129%
same,"activity change, negative = inhibition",[2],4.77%
same,activity,[3],-1.34%
same,activity,[4],31.6%
same,Potency,[5],inactive
same,Potency,[6],inactive
same,Potency,[7],inactive
O=C1OC2(c3cc(Br)c(O)cc3Oc3c2cc(Br)c(O)[c]3[Hg])c2ccccc21 (stereo not drawn),Potency,[8],4750 nM (active)
same,Potency,[9],1340 nM (active)
same,Potency,[6],inactive
C[C@]12Cc3cn4c(nc3C=C1CCC1C2CC[C@@]2(C)[C@H]1CC[C@@]2(O)C#N)nc1ccccc14 (stereo partly drawn),activity,[1],-23.1%
same,Potency,[2],611 nM (active)
same,activity,[3],-35.3%
same,activity,[4],-11.6%
same,Potency,[5],inactive
same,Potency,[6],inactive
same,Potency,[7],inactive
CCCCCc1cc(O)c2c(c1)OC(C)(C)[C@@H]1CCC(C)=C[C@@H]21,Potency,[8],inactive
same,Potency,[9],inactive
O=C/C=C/c1ccccc1,outcome,[10],inactive
same,outcome,[11],inactive
same,outcome,[12],inactive
same,outcome,[13],inactive
same,outcome,[14],inactive
same,outcome,[15],inactive
same,Potency,[6],inactive
same,Potency,[7],inactive
CNC(C)C(O)c1ccc(O)cc1 (stereo not drawn),outcome,[10],inactive
same,outcome,[11],inactive
same,outcome,[12],inactive
same,outcome,[13],inactive
same,outcome,[14],inactive
same,outcome,[15],inactive
O=C(O)c1ccnc2cc(C(OCCN3CCCCC3)c3ccccc3Cl)[nH]c12 (stereo not drawn),outcome,[16],inactive
same,Potency,[17],inactive
same,Potency,[6],inactive
same,Potency,[7],inactive
same,Potency,[18],inactive
same,Potency,[19],inactive
C1=C2CCCN[C@H]2[C@@H]2C[C@H]1[C@H]1CCCCN1C2,outcome,[16],inactive
same,Potency,[6],inactive
same,Potency,[7],inactive
same,Potency,[18],inactive
same,Potency,[19],inactive
CC(C)(C)c1cc(O)ccc1O,Potency,[8],inactive
same,Potency,[9],inactive
Cc1cc(C(=O)CN2CCCC2)c(C)n1-c1ccc(F)cc1,outcome,[16],inactive
same,Potency,[6],inactive
same,Potency,[7],inactive
same,Potency,[18],inactive
same,Potency,[19],inactive
CC(C)(C)c1cc(C=C(C#N)C#N)cc(C(C)(C)C)c1O,activity,[1],-14.8%
same,"activity change, negative = inhibition",[2],-1.85%
same,activity,[3],-20.4%
same,activity,[4],-25.9%
same,Potency,[17],290 nM (active)
same,Potency,[5],inactive
same,Potency,[6],inactive
same,Potency,[7],inactive
CN1CCC[C@@H]1Cc1c[nH]c2ccc(Nc3ncccc3[N+](=O)[O-])cc12,activity,[1],3.7%
same,"activity change, negative = inhibition",[2],2.94%
same,activity,[3],-4.11%
same,activity,[4],3.35%
same,Potency,[5],inactive
same,Potency,[6],inactive
same,Potency,[7],inactive
same,Potency,[18],inactive
O=C1CN=C(c2ccccc2)c2cc(Cl)ccc2N1CC1CC1,Potency,[8],inactive
same,Potency,[20],55500 nM (active)
C[C@@H]1[C@@H]2Cc3ccc(O)cc3[C@@]1(C)CCN2CC1CC1,activity,[1],7.89%
same,"activity change, negative = inhibition",[2],6.66%
same,activity,[3],-1.08%
same,activity,[4],4.55%
CCCCCOc1cc2c(cc1-c1cc(/C=C/C(=O)O)ccc1O)C(C)(C)CCC2(C)C,activity,[1],-5.76%
same,"activity change, negative = inhibition",[2],-6.96%
same,activity,[3],-28.2%
same,activity,[4],0.0952%
same,Potency,[6],inactive
same,Potency,[7],inactive
same,Potency,[18],inactive
same,Potency,[19],inactive
